Results published in PubChem BioAssay (Tox21).
Results filed as inconclusive are left out. Entries that show only a call come without a potency. Unmarked numbers belong to inactive results. Calls of active or inactive are those of the source. The call rests on the fitted dose curve; in most records, active means well fitted cell-killing curve with a large enough effect in the repeat runs; inconclusive means weak or mixed curves, or effect the other way; inactive means flat fitted curve, though single readings scatter.

assay: qHTS assay to identify small molecule agonists of the sonic hedgehog signaling (Shh) pathway - cell viability counter screen (AID 1259366); conditions: NIH/3T3 Gli1-Luc viability, CellTiter-Fluor, 24 h; series mostly up to 92.4 µM; further: nearly all actives have a fitted effect of over 50% in size
Description: National Center for Advancing Translational Sciences [NCATS]
NIH Chemical Genomics Center [NCGC]
U.S. Environmental Protection Agency [EPA]
National Institutes of Environmental Health Sciences [NIEHS]
National Toxicology Program [NTP]
U.S. Food and Drug Administration [FDA]
The sonic hedgehog (Shh) pathway is essential for normal embryonic development. Dysregulation of the Shh pathway can cause severe developmental defects in organs. Therefore chemicals that interfere with the pathway are potential developmental toxicants. A cell line designated 3T3Gli1-Luc (DMB/OARSA/CFSAN/FDA, Laurel, MD), a NIH/3T3 derived clone containing stably integrated Gli1-Luc reporter is used to detect chemical interference of the Shh pathway, by changes in the expression of the firefly Luc gene under the control of the Gli1 transcriptional response element. This cell line was used to screen Tox21 libraries for identifying and prioritizing the potential developmental toxicants that interfere Shh pathway. The cytotoxicity of the compounds was tested in parallel by measuring the cell viability using CellTiter-Fluor assay system (Promega, Madison, WI) in the same wells.
Tox21 Assay Protocol Summary:
3T3 Gli1-Luc cells were dispensed at 2,000 per well in 5uL of culture medium into white solid bottom 1536-well plates (Greiner Bio-One, Monroe, NC) using a Multidrop Combi (Thermo Scientific, Waltham, MA) dispenser. The assay plates were incubated at 37 C and 5% CO2 for 4hr, and then 23nL of compounds dissolved in DMSO and positive control were transferred using a Pintool station (Wako, San Diego, CA). The assay plates were incubated at 37C and 5% CO2 for 24hr. For viability read, after 23hr of compound treatment, 1uL of CellTiter-Fluor reagent (Promega Corporation, Madison, WI) was added to each well of the assay plates using Flying Reagent Dispenser (FRD, Aurora Discovery, San Diego, CA) and incubated the assay plates at 37C for 1hr. The fluorescence signal was quantified using a ViewLux plate reader (Perkin Elmer, Shelton, CT).

SMILES | Potency | viability change, negative = cytotoxic
CCCCCCOC(=O)CCCCC(=O)OCCCCCC | inactive | –
CCSC(=O)N(CC(C)C)CC(C)C | inactive | –
CCOc1ccc(C(=O)OCCN(CC)CC)cc1 | inactive | –
O=C(O)c1ccccc1OP(=O)(O)O | inactive | –
CCOC(C)(C)C | inactive | –
COC(C)(C)CCCC(C)CC=O (stereo not given) | inactive | –
Nc1ccccc1S(=O)(=O)O | inactive | –
C1OCOCO1 | inactive | –
C[C@](N)(Cc1ccc(O)cc1)C(=O)O | – | 4.48% [at 8.39 µM]
CCCCOCCOCCOCc1cc2c(cc1CCC)OCO2 | inactive | –
O=C(O)COc1nn(Cc2ccccc2)c2ccccc12 | inactive | –
O=c1cc(CO)occ1O | inactive | –
Cc1sccc1Br | inactive | –
C[N+](C)(C)CC(O)CC(=O)[O-] (stereo not given) | inactive | –
CN(C(=O)c1c(O)c2ccccc2n(C)c1=O)c1ccccc1 | inactive | –
CCCN(CCC)CCc1cccc2c1CC(=O)N2 | inactive | –
CCN1CCC[C@H]1CNC(=O)c1c(O)c(Cl)cc(Cl)c1OC | inactive | –
CCCC(=O)O[C@]1(C(=O)CO)CC[C@H]2[C@@H]3CCC4=CC(=O)CC[C@]4(C)[C@H]3[C@@H](O)C[C@@]21C | inactive | –
O=C(CCCN1CCC(O)(c2cccc(C(F)(F)F)c2)CC1)c1ccc(F)cc1 | inactive | –
CN(C)CCCSc1ccccc1NC(=O)/C=C/c1ccccc1 | inactive | –

SMILES | Potency | viability change, negative = cytotoxic
C[C@H]1C[C@@H](O)CC(C)(C)C1 | inactive | –
CC(=O)OCC(CCn1cnc2cnc(N)nc21)COC(C)=O | inactive | –
CC(=O)c1ccccc1O | inactive | –
C=C[Si](OC(=C)C)(OC(=C)C)OC(=C)C | inactive | –
NS(=O)(=O)c1ccccc1Cl | inactive | –
C[C@@H]1CCN(C(=O)[C@H](CCCN=C(N)N)NS(=O)(=O)c2cccc3c2NC[C@H](C)C3)[C@@H](C(=O)O)C1 | inactive | –
CN(C)CCCNCCCN(C)C | inactive | –
CC1(C)CO[C@@H](CC(=O)O)CN1 | inactive | –
CC[N+](C)(C)c1cccc(O)c1 | inactive | –
C[C@H](NC(CCc1ccccc1)C(=O)O)C(=O)N1CCC[C@H]1C(=O)O (stereo not given in full) | inactive | –
CC(C)OC(=O)c1ccccc1 | inactive | –
CC(=O)N(CC(O)CO)c1c(I)c(C(=O)NCCO)c(I)c(C(=O)NCC(O)CO)c1I (stereo not given) | inactive | –
NC(CSCC(=O)O)C(=O)O (stereo not given) | inactive | –
CCOC(=O)c1c(C)n(C)c2ccc(O)cc12 | inactive | –
c1ccc([C@H]2CN3CCSC3=N2)cc1 | inactive | –
O=[N+]([O-])c1ccc(F)cc1F | inactive | –
CN1CC(=O)NC1=N | inactive | –
NC(=O)Nc1ccccc1 | inactive | –
C=CCOCC(CC)(CO)COCC=C | inactive | –
COc1nc(N)nc2c1ncn2[C@@H]1O[C@H](CO)[C@@H](O)[C@@H]1O | inactive | –
